Key:
Assay in all cases: PBM binding z-score (relative to random genomic background probes); higher = stronger binding; sequences stand for … in GC…GCGATTGACAGCGTAGAATGAAGG
[1] = test system: FXR:RXRa (NR concentration 270 nM, RXRa partner concentration 90 nM)
Summary of the method: (§1)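 Each nuclear receptor dimer, without ligand, was incubated for 1 h on custom Agilent 4×180K protein-binding microarrays. Binding was detected with antibodies against each partner (one per run), and scanned fluorescence was regression-normalized. The binding z-scores are referenced to random human genomic background probes.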

[2] = test system: LXRa:RXRa (NR concentration 270 nM, RXRa partner concentration 90 nM)
Summary of the method: as §1

[3] = test system: LXRa homodimer (NR concentration 270 nM)
Summary of the method: as §1

[4] = test system: LXRb:RXRa (NR concentration 270 nM, RXRa partner concentration 90 nM)
Summary of the method: as §1

[5] = test system: LXRb homodimer (NR concentration 270 nM)
Summary of the method: as §1

[6] = test system: PPARa:RXRa (NR concentration 270 nM, RXRa partner concentration 90 nM)
Summary of the method: as §1

[7] = test system: PPARg:RXRa (NR concentration 180 nM, RXRa partner concentration 90 nM)
Summary of the method: as §1

[8] = test system: PPARg:RXRa 270nM:90nM, anti-RXR (NR concentration 270 nM, RXRa partner concentration 90 nM)
Summary of the method: as §1

[9] = test system: PPARg:RXRa 30nM:10nM, anti-RXR (NR concentration 30 nM, RXRa partner concentration 10 nM)
Summary of the method: as §1

[10] = test system: PPARg:RXRa 90nM:30nM, anti-RXR (NR concentration 90 nM, RXRa partner concentration 30 nM)
Summary of the method: as §1

[11] = test system: PPARg:RXRa DBDmut IVT, anti-RXR (DBD mutation: RXRa K156A/R161A, NR concentration 270 nM, RXRa partner concentration 90 nM)
Summary of the method: as §1

[12] = test system: PPARg:RXRa IVT, anti-PPARg (NR concentration 270 nM, RXRa partner concentration 90 nM)
Summary of the method: as §1

[13] = test system: PPARg DBDmut:RXRa IVT, anti-PPARg (DBD mutation: PPARg1 K132A/R137A, NR concentration 270 nM, RXRa partner concentration 90 nM)
Summary of the method: as §1

[14] = test system: PPARg DBDmut IVT, anti-PPARg (DBD mutation: PPARg1 K132A/R137A, NR concentration 270 nM)
Summary of the method: as §1

[15] = test system: PPARg homodimer (NR concentration 180 nM)
Summary of the method: as §1

[16] = test system: PXR:RXRa (NR concentration 270 nM, RXRa partner concentration 90 nM)
Summary of the method: as §1

[17] = test system: PXR homodimer (NR concentration 270 nM)
Summary of the method: as §1

[18] = test system: RARa:RXR (NR concentration 270 nM, RXRa partner concentration 90 nM)
Summary of the method: as §1

[19] = test system: RARa homodimer (NR concentration 270 nM)
Summary of the method: as §1

[20] = test system: RARb:RXRa (NR concentration 270 nM, RXRa partner concentration 90 nM)
Summary of the method: as §1

Sequence | PBM binding z-score [1] | PBM binding z-score [2] | PBM binding z-score [3] | PBM binding z-score [4] | PBM binding z-score [5] | PBM binding z-score [6] | PBM binding z-score [7] | PBM binding z-score [8] | PBM binding z-score [9] | PBM binding z-score [10] | PBM binding z-score [11] | PBM binding z-score [12] | PBM binding z-score [13] | PBM binding z-score [14] | PBM binding z-score [15] | PBM binding z-score [16] | PBM binding z-score [17] | PBM binding z-score [18] | PBM binding z-score [19] | PBM binding z-score [20]
GTACCAAGGTAAATAGGTCGTTGATGAGTAGGCG | 0.0892 | 0.228 | -0.0943 | 0.151 | -0.264 | 1.73 | 1.37 | 1.34 | 0.667 | 0.78 | 1.71 | 2.84 | 0.778 | 0.523 | 0.489 | 0.181 | 0.0446 | 0.634 | 0.265 | 0.675
AGTCAAAGTTAATCTAGGTAACGTAAGATATGCT | 0.59 | 0.213 | -0.267 | -0.245 | -0.44 | 1.29 | 1.78 | 1.41 | 0.619 | 0.829 | 2.39 | 4.39 | 1.49 | 1.19 | -0.261 | -0.201 | 0.136 | 0.155 | 0.301 | 0.39
TAGCTTAGGTCAGATCGGGCCAGTATACGCTATA | 2 | 1.41 | -0.333 | 0.69 | 0.0114 | 1.96 | 0.531 | 0.891 | 0.0799 | 0.412 | -0.166 | 0.996 | 0.561 | -0.217 | 0.322 | 1.24 | -0.17 | 1.68 | -0.0696 | 3.54
CGTCCATGGTCAGCAGGTCAGTGAAAGCGACGTG | 0.175 | -0.104 | -0.348 | -0.0301 | -0.987 | 0.781 | -0.0482 | -0.0239 | -0.823 | -0.464 | 0.0989 | 0.518 | -0.843 | -0.979 | -0.43 | 0.159 | -0.486 | 0.728 | -0.616 | 2.28
ACTATTAGTTGACTTAGGGCTACCGATACGACGC | 0.0661 | -0.121 | -0.0225 | -0.352 | 0.601 | -0.131 | 0.862 | -0.0974 | 0.182 | -0.112 | -0.203 | 0.114 | 1.14 | 0.816 | 0.416 | -0.151 | -0.109 | 0.146 | 0.74 | 0.27
ATCGTAAGGTCGAAGGTGAGTATACCCACCCGAA | 2.6 | 1.9 | -0.314 | 1.71 | 0.36 | 3.41 | 3.62 | 3.7 | 1.42 | 3.36 | -0.143 | 1.54 | 1.22 | -0.311 | 1.79 | 1.87 | -0.0484 | 3.33 | 0.0373 | 2.74

From the supplement of paper PMC6555819
